Among the data in PubChem BioAssay (NCATS) are outcome and Potency values, retold here.

A short description of test [1]: qHTS Assay for Identification of Small Molecule Inducers of Hypoxia Response (AID 2120; active means well fitted curve in the direction sought with a large enough effect in the signal ratio, with a control signal flat, not every such curve was filed as active; the % refers to the signal ratio). In a few lines: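 HRE-bla ME-180 cells in Opti-MEM with 0.5% dialyzed FBS, pre-plated 4-5 h, then compound titration for 17 h at 37 degrees Celsius. CCF4 loaded 2.5 h at room temperature; 460/530 nm ratio gave %Activity and AC50 for induction.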
The nature of test [2]: Cytometric Cell-Based qHTS for Inhibitors of the mTORC1 Signaling Pathway in MEF (Tsc2-/-, p53-/-) Cells (AID 2660).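 Further: percent of cells above a phospho-rpS6 to PI ratio cutoff in each well; series mostly up to about 38 µM.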 In a few lines: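 Percent of cells positive for normalized phospho-S6 staining is reported, with the cutoff set from rapamycin (7.5 nM) versus DMSO wells. Tsc2-/-, p53-/- MEFs received compound for 24 hrs.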
In general terms: Quantitative high-throughput screening tests each substance at several concentrations.

Test [3] in a line: High Content Imaging Cell-Based qHTS for Inhibitors of the mTORC1 Signaling Pathway in MEF (Tsc2-/-, p53-/-) Cells (AID 2666).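 Further: percent of cells scored positive for phospho-rpS6 Ser235/236 immunostaining by imaging.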 In a few lines: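 Read-out: % positive cells per well, with thresholds from highest- and lowest-signal wells, based on phospho-rpS6 (Ser235/236) intensity normalized to Hoechst nuclear stain. Cells: Tsc2-/-, p53-/- MEFs carrying empty vector; compound 24 hrs, 37 degree Celsius.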

The nature of test [4]: High Content Imaging Cell-Based qHTS for Inhibitors of the mTORC1 Signaling Pathway in MEF Cells (AID 2667).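 Further: Tsc2-/- p53-/- MEFs stably re-expressing wild-type Tsc2 exposed 24 h; series mostly up to about 38 µM.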 An outline of the steps:
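MEF (Tsc2-/-, p53-/-, WT Tsc2 re-expressed); cpd 24 h, 37 °C; PFA fix; Alexa-488 anti-p-rpS6 Ser235/236, PI, Hoechst; IN Cell imaging; Hoechst/Alexa-488 intensity ratio; % active cells, thresholds set from rapamycin and DMSO wells.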

The nature of test [5]: Cytometry Cell-Based qHTS for Inhibitors of the mTORC1 Signaling Pathway in MEF cells (AID 2668).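 Further: Tsc2-/- p53-/- mouse embryonic fibroblasts stably re-expressing wild-type Tsc2; percent cells positive for phospho-rpS6 Ser235/236 relative to propidium iodide stain; series mostly up to about 38 µM.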 An outline of the steps:
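MEFs (Tsc2-/-, p53-/- stably expressing WT Tsc2) treated 24 h at 37 degree Celsius, fixed, stained with Alexa-488 anti-phospho-rpS6 Ser235/236 and propidium iodide; Acumen laser scanning. Reported as % positive cells, phospho-S6 normalized to PI.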

Test [6] addresses Ubiquitin carboxyl-terminal hydrolase 2 (Homo sapiens) (UniProt O75604). Nature of the test: qHTS Validation Assay for Inhibitors of Ubiquitin-specific Protease USP2a Using CHOP2 as the Reporter (AID 463106). In a few lines: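 USP2 core (10nM final) was preincubated with compound for 30min at RT in 20mM Tris-HCl pH 8.0, 2mM CaCl2, 2mM beta-mercaptoethanol, 0.05% CHAPS. Ub-CHOP2 and reporter substrate (25nM each) were added, and fluorescence (Ex 485/Em 531nm) was read after 60min.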

Test [7] concerns the target DNA polymerase III PolC-type (Bacillus subtilis (strain 168)) (UniProt P13267). Nature of the test: qHTS Validation Assay for the Inhibitors of DNA Replication in Gram-Positive Bacteria (AID 485295). Further: potency means the concentration at half of the fitted maximal effect. In a few lines:
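Reconstituted B. subtilis Pol III holoenzyme (PolC, beta clamp, SSB, primase) preincubated with compound, then M13Gori single-stranded circular template with dNTPs/NTPs added; room temperature reaction. Stopped with EDTA/PicoGreen; dsDNA fluorescence read, EDTA as full-inhibition control.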

The target of test [8] is Tumor susceptibility gene 101 protein (Homo sapiens) (UniProt Q99816). Nature of the test: qHTS Validation Assay for Iinhibitors of HIV-1 Budding by Blocking the Interaction of PTAP/TSG101 (AID 485342; calls by dose curve). In a few lines:
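Tsg101 binding domain (10 uM) with FITC-labeled PTAP peptide (50 nM) in HEPES pH 7.5 buffer, 20 min at r.t. with compounds. Binding measured by fluorescence polarization.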

Test [9] can be described thus: qHTS Validation Assay to Find Inhibitors of Chronic Active B-Cell Receptor Signaling (AID 485345; active means well fitted curve in the direction sought with a large enough effect in the main read-out, with a control signal flat, not every such curve was filed as active). An outline of the steps:
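TMD8 ABC-DLBCL cells with dox-inducible green luciferase–IκBα fusion and red native luciferase; compounds 46 uM–3 nM, 4 h at 37C with doxycycline in 0.5% FBS IMDM. Green/red ratio normalized to basal and 10 uM MG-132.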

Test [10] concerns the target Beta-2 adrenergic receptor (Homo sapiens) (UniProt P07550). Nature of the test: qHTS validation assay of beta-arrestin-biased ligands of beta2-adrenergic receptor (AID 485366). In a few lines:
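Luminescence from a tTA-responsive luciferase, induced when recombinant beta-arrestin is recruited to recombinant beta2-AR, served as the agonism signal. Cells were exposed to compound for 18 hr at 37 degrees C; titrations spanned up to 46 microM.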

Test [11] concerns the target ATP-dependent 6-phosphofructokinase (Trypanosoma brucei brucei) (UniProt O15648). Nature of the test: qHTS Validation Assay to Find Inhibitors of T. brucei phosphofructokinase (AID 485368). Further: potency means the concentration at half of the fitted maximal effect. In a few lines: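 Activity was normalized between 1x (1.25 nM) PFK wells as no inhibition and enzyme-free wells as full inhibition, from luminescence after ADP-Glo detection of ADP made from 0.5 mM F6P and 0.1 mM ATP over 45 min.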

Test [12] deals with Ferritin light chain (Equus caballus) (UniProt P02791). Description: qHTS Validation Assay for Identification of Novel General Anesthetics (AID 2323). Further: series mostly up to about 77 µM. In a few lines:
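Horse-spleen apoferritin (10 uM) in PBS with 50% saturated 1-aminoanthracene; compounds pin-transferred, 10 min at room temperature. Fluorescence read at 380/535 nm, normalized to free 1-AMA and 1-AMA/apoferritin values; four-parameter Hill fit.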

Test [13] addresses ATP-dependent DNA helicase Q1 (Homo sapiens) (UniProt P46063). Description: qHTS Validation Assay for Inhibitors of RecQ-Like Dna Helicase 1 (RECQ1) (AID 2353). An outline of the steps:
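50 nM RECQ1T1 preincubated 15 min with compound in Tris pH 8.0 buffer with MgCl2, DTT, Tween-20 and 2.5 ug/ml poly(dI-dC); started with 200 nM TAMRA/BHQ-2 forked duplex and 2 mM ATP. Unwinding read as fluorescence (525/598 nm), two reads 2 h apart.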

The target of test [14] is RecQ-like DNA helicase BLM (Homo sapiens) (UniProt P54132). Description: qHTS Validation Assay for Inhibitors of Bloom's syndrome helicase (BLM) (AID 2364). An outline of the steps: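 BLM 50 nM in 25 mM Tris-HCl pH 8.0, 5 mM NaCl, 2 mM MgCl2, 1 mM DTT, 0.01% Tween-20, 2.5 ug/ml poly(dI-dC); 15 min cpd preinc, RT. Start: 200 nM forked DNA + 2 mM ATP (final). TAMRA read, 2 reads 2 h apart.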

Test [15] can be described thus: Validation screen for inhibitors of Lassa infection (AID 463096; calls by dose curve).
Test [16] can be described thus: Validation screen for small molecules that induce DNA re-replication in MCF 10A normal breast cells (AID 463097). Further: nearly all actives have a fitted effect of over 60% in size. An outline of the steps:
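MCF 10A cells exposed to compound 48 hr at 37 C, 5% CO2, then Hoechst-stained 40 min. Laser-scanning imaging of nuclear DNA content (405 nm ex, 500-530 nm em); re-replication scored as rise in nuclei with elevated fluorescence intensity.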

Each structure is given as a SMILES string. Results filed as inconclusive are left out. The source made the active and inactive calls. Unless noted, the call rests on the fitted dose curve; in most records, active means well fitted curve in the direction sought with a large enough effect; inconclusive means small, poorly fitted or top-dose-only effect, or another doubt; inactive means no such curve, though single readings can be large; an effect the other way counts as inactive or inconclusive.

Chain of Ubiquitin carboxyl-terminal hydrolase 2 (Homo sapiens) (O75604 whole entry, looked up): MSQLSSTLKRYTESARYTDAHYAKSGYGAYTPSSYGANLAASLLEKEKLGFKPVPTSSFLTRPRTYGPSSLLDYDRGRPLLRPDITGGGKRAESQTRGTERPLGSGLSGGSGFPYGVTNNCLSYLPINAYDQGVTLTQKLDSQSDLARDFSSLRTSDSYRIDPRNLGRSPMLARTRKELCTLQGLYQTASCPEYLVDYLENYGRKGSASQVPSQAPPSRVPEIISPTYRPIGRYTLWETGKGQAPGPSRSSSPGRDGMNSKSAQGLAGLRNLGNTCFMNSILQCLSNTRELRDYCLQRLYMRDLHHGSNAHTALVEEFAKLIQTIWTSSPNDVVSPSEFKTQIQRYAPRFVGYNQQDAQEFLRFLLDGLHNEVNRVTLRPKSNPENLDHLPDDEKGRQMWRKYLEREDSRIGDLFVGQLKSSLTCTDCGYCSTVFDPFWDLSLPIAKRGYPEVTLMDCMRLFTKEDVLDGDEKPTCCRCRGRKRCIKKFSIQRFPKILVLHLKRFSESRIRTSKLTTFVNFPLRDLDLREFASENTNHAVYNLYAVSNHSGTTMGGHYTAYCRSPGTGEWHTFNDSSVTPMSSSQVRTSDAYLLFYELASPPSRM
Chain of ATP-dependent 6-phosphofructokinase (Trypanosoma brucei brucei) (O15648 whole entry, looked up): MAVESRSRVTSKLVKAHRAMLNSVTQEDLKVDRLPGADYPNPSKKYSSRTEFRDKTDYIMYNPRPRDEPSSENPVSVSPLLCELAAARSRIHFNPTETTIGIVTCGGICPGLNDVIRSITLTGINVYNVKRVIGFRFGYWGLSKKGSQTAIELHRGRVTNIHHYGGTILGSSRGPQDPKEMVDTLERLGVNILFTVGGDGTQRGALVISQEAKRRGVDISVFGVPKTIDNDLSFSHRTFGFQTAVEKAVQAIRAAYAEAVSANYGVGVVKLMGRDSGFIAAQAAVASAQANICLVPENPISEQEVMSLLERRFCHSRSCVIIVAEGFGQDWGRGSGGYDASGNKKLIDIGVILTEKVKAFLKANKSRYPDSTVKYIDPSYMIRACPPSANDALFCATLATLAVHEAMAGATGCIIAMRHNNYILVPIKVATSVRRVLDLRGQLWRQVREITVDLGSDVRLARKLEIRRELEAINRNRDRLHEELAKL
Chain of Tumor susceptibility gene 101 protein (Homo sapiens) (Q99816 whole entry, looked up, the tested form may be a part): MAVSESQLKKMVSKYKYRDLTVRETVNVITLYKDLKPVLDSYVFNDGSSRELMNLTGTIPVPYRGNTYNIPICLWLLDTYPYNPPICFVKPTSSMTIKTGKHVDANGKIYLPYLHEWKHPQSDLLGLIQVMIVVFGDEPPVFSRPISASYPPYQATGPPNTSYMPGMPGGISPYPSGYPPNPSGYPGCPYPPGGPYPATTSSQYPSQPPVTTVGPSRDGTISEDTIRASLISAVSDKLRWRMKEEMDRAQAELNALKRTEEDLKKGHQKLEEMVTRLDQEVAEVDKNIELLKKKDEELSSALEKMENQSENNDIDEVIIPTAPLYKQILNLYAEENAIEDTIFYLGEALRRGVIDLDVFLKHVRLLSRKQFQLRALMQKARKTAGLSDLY
Chain of Beta-2 adrenergic receptor (Homo sapiens) (P07550 whole entry, looked up): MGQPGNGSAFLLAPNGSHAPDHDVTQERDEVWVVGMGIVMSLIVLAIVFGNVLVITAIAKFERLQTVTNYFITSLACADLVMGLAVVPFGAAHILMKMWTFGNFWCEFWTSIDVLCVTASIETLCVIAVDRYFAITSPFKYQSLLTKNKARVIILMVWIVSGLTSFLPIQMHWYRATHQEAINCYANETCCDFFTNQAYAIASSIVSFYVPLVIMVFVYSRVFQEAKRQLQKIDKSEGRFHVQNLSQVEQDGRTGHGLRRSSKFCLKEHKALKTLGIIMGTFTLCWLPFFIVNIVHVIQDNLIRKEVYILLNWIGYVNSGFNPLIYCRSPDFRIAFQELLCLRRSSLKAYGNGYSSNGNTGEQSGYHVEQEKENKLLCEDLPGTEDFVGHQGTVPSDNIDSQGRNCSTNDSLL
Chain of DNA polymerase III PolC-type (Bacillus subtilis (strain 168)) (P13267 whole entry, looked up): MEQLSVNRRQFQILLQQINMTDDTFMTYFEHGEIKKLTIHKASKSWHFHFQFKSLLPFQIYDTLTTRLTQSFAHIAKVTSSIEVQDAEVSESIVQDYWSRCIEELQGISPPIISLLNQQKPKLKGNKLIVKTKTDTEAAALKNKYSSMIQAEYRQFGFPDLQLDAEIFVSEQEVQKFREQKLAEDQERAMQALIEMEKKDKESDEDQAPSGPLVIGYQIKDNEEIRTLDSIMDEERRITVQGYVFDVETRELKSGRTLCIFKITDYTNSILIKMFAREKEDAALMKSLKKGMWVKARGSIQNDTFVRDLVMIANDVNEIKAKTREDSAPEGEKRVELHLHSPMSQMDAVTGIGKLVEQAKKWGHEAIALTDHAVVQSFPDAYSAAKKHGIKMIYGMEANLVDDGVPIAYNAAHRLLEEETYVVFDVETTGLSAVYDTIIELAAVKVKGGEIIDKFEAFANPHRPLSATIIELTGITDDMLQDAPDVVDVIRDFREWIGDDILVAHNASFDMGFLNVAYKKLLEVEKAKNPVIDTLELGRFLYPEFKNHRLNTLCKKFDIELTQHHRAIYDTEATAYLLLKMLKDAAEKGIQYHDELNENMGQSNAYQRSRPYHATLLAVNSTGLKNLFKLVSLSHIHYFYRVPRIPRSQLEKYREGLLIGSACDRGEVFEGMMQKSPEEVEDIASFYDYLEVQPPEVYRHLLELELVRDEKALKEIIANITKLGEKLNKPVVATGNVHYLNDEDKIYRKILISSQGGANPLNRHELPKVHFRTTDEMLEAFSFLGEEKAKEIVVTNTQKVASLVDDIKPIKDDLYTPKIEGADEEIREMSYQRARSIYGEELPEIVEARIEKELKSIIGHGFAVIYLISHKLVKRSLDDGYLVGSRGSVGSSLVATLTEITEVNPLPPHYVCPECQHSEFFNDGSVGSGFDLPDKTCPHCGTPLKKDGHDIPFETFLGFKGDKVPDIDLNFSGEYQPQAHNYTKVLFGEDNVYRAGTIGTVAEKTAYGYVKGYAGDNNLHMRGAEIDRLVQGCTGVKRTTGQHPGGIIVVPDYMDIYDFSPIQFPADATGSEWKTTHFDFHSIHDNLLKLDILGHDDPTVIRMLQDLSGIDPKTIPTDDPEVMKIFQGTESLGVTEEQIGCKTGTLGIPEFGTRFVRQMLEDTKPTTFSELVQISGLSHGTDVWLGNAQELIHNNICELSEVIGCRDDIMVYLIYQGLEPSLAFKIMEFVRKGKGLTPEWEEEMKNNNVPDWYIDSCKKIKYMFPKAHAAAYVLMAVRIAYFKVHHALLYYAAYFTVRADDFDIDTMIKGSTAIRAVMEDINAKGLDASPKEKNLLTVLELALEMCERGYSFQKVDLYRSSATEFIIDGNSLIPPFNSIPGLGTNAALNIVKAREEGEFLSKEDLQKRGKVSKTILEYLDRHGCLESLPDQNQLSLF
Chain of ATP-dependent DNA helicase Q1 (Homo sapiens) (P46063 whole entry, looked up): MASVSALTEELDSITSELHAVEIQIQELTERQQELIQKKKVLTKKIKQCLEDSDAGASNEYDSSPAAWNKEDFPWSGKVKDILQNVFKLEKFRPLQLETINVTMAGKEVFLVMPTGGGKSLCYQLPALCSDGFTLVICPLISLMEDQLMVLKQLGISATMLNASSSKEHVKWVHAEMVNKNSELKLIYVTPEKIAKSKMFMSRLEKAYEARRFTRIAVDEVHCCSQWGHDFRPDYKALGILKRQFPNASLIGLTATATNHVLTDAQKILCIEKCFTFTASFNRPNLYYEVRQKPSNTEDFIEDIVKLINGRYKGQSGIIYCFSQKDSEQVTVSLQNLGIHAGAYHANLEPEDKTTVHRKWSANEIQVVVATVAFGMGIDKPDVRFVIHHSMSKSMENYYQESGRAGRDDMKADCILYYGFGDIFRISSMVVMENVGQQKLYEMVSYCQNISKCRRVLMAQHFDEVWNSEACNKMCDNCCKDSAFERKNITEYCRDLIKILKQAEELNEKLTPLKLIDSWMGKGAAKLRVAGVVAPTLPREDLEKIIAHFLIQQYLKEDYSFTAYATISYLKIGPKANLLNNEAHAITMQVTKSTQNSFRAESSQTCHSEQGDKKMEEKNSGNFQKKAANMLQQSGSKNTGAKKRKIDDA
Chain of Ferritin light chain (Equus caballus) (P02791 2-175 limits assumed): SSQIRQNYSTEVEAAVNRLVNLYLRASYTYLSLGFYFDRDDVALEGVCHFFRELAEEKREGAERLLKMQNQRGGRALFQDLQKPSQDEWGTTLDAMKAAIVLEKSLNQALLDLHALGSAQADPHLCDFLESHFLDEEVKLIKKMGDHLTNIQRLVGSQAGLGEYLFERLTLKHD

As to `Clc1ccccc1Cl`, the call in [1] was inactive.

Take `CC(C)(O)[C@@H]1C2OC(=O)[C@@H]1[C@]1(O)C[C@H]3O[C@]34C(=O)O[C@H]2[C@]14C` (tested in a mixture with another compound): the Potency result in test [2], in test [3], in test [4], in test [5], in [6] and in test [7] was “inactive” each time. In addition, the Potency entry in [9] and in test [11] was “inactive” each time. For the same compound, the result in test [8] and in [10] was inactive.

On to `Cc1cc([C@@H]2CCCN2C)on1`, for which the Potency result in test [4], in [5], in [6], in test [7] and in test [9] was “inactive” in each case. The result in test [8] and in test [10] was inactive.

In the case of `COc1ccc2c(c1)c(CCN1CCOCC1)c(C)n2C(=O)c1cccc(Cl)c1Cl`, the Potency entry in test [3], in test [4], in [6], in [7] and in [11] was “inactive” throughout. Also, the call in test [8] was inactive.

As for `ClC=C(Cl)Cl`, the compound was called inactive in test [1].

As for `NC(=O)c1ccc(OCC(O)CN2CC=C(c3ccc(F)cc3)CC2)cc1` (configuration not stated), the result in test [12] and in test [10] was inactive. Also, the Potency result in test [13], in test [14], in test [4], in test [15], in [16] and in test [6] was “inactive” throughout. Also, the Potency entry in [7], in [9] and in [11] was “inactive” in each case.

For `N#CCCN`, the Potency result in test [3], in test [4], in [5], in [6], in test [7] and in [9] was “inactive” in each case. Besides, in [11], the Potency entry is “inactive”.

As for `CCNC(=O)[C@H]1O[C@@H](n2cnc3c(N)ncnc32)[C@H](O)[C@@H]1O`, the Potency entry in test [2], in [4], in test [5], in [6], in [7] and in test [11] was “inactive” throughout. For the same compound, the call in test [8] and in [10] was inactive.

As to `COc1ccc2c(c1O)-c1cccc3c1[C@@H](C2)N(C)CC3`, the Potency entry in [2], in test [4], in test [5], in test [6] and in [7] was “inactive” in each case. Besides, in test [8], the outcome was inactive.

As for `CC(=O)OCC1=C(C(=O)O)N2C(=O)[C@@H](NC(=O)CCC[C@@H](N)C(=O)O)[C@H]2SC1`, the Potency result in [2], in [3], in [4], in test [5], in test [6] and in [7] was “inactive” each time. In addition, the Potency entry in test [9] was “inactive”.

Take `O=c1c2ccccc2[se]n1-c1ccccc1`: the outcome in test [12] and in test [10] was inactive. Also, the Potency result in [13], in test [14], in [3], in test [4] and in test [6] was “inactive” in each case. The Potency is 4.74 µM (active) in test [7] and 1.51 µM (active) in test [11].

On to `CCN1C[C@@]2(COC)C3[C@@H](OC)C4[C@@H]1C3([C@@H]1C[C@]3(O)[C@H](OC(=O)c5ccccc5)[C@@H]1[C@]4(OC(C)=O)[C@@H](O)[C@@H]3OC)[C@H](OC)C[C@H]2O`, for which the Potency entry in test [2], in test [4], in [5], in test [6], in test [7] and in test [9] was “inactive” in each case. For the same compound, the Potency result in [11] was “inactive”. Also, the compound was called inactive in [8] and in [10].

Take `C[N+]1(C)CCc2cc3c(cc2[C@H]1[C@@H]1OC(=O)c2c1ccc1c2OCO1)OCO3`: the Potency entry in test [3], in [4], in test [6], in test [7] and in test [9] was “inactive” throughout. Besides, the outcome in [8] and in test [10] was inactive.

With `O=C(O)C(Cl)(Cl)Cl`, the compound was called inactive in test [1].

`C[C@@H]1O[C@@H](O[C@H]2C[C@@H](O)[C@]3(CO)[C@@H]4C(CC[C@]3(O)C2)[C@@]2(O)CC[C@H]([C@@H]3COC(=O)C3)[C@@]2(C)C[C@H]4O)[C@H](O)[C@H](O)[C@H]1O` (some centres not stated): the Potency entry in test [2], in [3], in test [4], in [6], in test [7] and in test [11] was “inactive” each time. Further, the call in test [8] and in test [10] was inactive.

Take `[O]=[Cd]`: the compound was classed as inactive in test [1].

Turning to `N=C(N)c1ccc(CS(=O)(=O)F)cc1`, the Potency result in [2], in [3], in [4], in [5], in test [6] and in test [7] was “inactive” throughout. The Potency result in [9] and in test [11] was “inactive” throughout. Besides, the outcome in test [8] was inactive.

`C[C@H]1CCC[C@H](O)CCCCCc2cc(O)cc(O)c2C(=O)O1`: in test [1], the call was inactive.

For `COC(=O)N1CCN(C(=O)Cc2ccc(Cl)c(Cl)c2)C(CN2CCCC2)C1` (configuration not stated), the result in test [12] and in [8] was inactive. Further, the Potency entry in test [13], in test [3], in test [4], in [15], in test [16] and in test [6] was “inactive” throughout. The Potency result in test [7] and in test [9] was “inactive” in each case.

For the compound `CN1CC[C@@]2(C)c3cc(OC(=O)Nc4ccccc4)ccc3N(C)[C@@H]12`, the Potency entry in [2], in [4], in test [6] and in [7] was “inactive” throughout. The result in test [10] was inactive.

Turning to `CCCC[N+]1(C)C2CC(OC(=O)[C@H](CO)c3ccccc3)CC1C1OC12` (some centres not stated), the Potency result in test [2], in test [4], in test [6], in test [7] and in test [9] was “inactive” in each case. The result in [8] and in test [10] was inactive.

As for `C=CCN=C=S`, the call in test [1] was inactive.
